# Source: the OligoGym collection
# Molecular target: UBA3
# Assay: pooled miR-30 sensor sort-seq; sequence = guide strand
# Settings: shRNA
# Further: reference of the scale not given here.
row,Sequence,sensor-assay potency score (higher = more potent)
1,TTGCAGAGAAGCACTATTGGTT,-0.184
2,ATCTACATCATTAAACACCAAG,-1.38
3,TAGATAATCCAAAACCTCCTGT,0.333
4,TTGAATAGTACAGTCTGTGGGG,0.37
5,TTGTCGATAGAAAGTGTCGTTA,-0.471
6,TAGAACTTTACATGTATCTAAC,-0.95
7,TTGGATCTAAGACACCATCTTC,0.0215

# Molecular target: UBE2F
# Assay: as above
# Settings: shRNA
row,Sequence,sensor-assay potency score (higher = more potent)
1,TTCAAGTTCTGCAACCTCTTTA,0.721
2,TTCTCCATCTACAATGAGCAGT,-0.914
3,ACAAACTGTAACACAGTCCATG,-1.41
4,TTCTGCAGCTTCAATATTCAGT,-0.23
5,TTTGAGACCATCGTCACGCTTC,0.155
6,AACTGTAACACAGTCCATGGGC,-0.0499
7,TTTAACAAGCAATTTGTCTCTC,0.519
8,TAGTCATCCACTTTATTCCGGA,-0.0909
9,TTTATTCCGGAAGTCCTCCTTG,-0.121
10,TTTGTCTCTCACAGAAACCCTC,-0.658
11,TAGCTGAAAACAATGAAGCTTG,-0.377
12,TTAACAAGCAATTTGTCTCTCA,-0.236
